The sample as a whole holds a higher share of hits than the screen did.
12-LOX inh: inhibitors of human 12S-lipoxygenase ALOX12. P18054. purified 12hLO, xylenol orange hydroperoxide absorbance. Potency, µM (titrated, usually from 108 µM), hits mostly inhibitors. 1.1% of 580,000 active. AID 1671190
Target sequence (P18054 whole entry, looked up): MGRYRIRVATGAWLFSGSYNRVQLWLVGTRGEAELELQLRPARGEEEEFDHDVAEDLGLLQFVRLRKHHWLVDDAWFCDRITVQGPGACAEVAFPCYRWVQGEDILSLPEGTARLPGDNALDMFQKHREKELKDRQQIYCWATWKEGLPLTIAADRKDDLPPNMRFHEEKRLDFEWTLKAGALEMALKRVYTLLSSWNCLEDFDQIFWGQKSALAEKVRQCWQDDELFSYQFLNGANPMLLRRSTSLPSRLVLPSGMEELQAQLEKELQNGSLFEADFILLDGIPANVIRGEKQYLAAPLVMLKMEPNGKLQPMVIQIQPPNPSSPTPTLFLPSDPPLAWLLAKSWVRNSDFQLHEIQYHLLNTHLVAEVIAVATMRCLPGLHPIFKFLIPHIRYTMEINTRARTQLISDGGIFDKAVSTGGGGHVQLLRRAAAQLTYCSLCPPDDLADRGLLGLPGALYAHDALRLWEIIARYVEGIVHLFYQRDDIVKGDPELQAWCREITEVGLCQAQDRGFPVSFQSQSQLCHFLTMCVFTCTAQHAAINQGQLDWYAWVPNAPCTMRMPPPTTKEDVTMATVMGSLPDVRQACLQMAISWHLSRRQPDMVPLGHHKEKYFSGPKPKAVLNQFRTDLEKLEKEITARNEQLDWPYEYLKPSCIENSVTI
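Purified human 12hLO at 150 nM in 25 mM Hepes, 0.01% Triton X-100, pH 7.0, preincubated 15 min at room temperature with compound. Reaction started with 40 uM arachidonic acid, 30 min at room temperature. Hydroperoxide measured by Fe-xylenol orange, 573/405 nm absorbance ratio.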
IL-1B inflam inh: inflammasome signaling inhibition, IL-1 beta readout; THP-1 LPS/ATP IL-1B secretion, AlphaLISA, 16 h; stronger effect = lower value; activity change, % at 57.5 µM; 4.7% of 360,000 active; AID 743279; in the data active = activity change below about -50%; inconclusive = mostly about -30% to -49%
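Secreted IL-1B measured by AlphaLISA bead assay after 16 h compound exposure of THP-1 cells; compounds (final up to 57.5 uM) added 1 h before LPS (250 ng/mL) and ATP (1.25 mM) stimulation; lower signal means less secretion.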
HT1080 IDH1KD tx: HT-1080 IDH1 knockdown cell toxicity (counter line); Potency, µM (top dose mostly 46.1 µM), most hits filed as cytotoxic; HT-1080 IDH1 knockdown viability, ATP luminescence, 48 h; 2% of 360,000 active; AID 686971
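After a 2 h attachment period, IDH1KD HT-1080 cells took pin-transferred compound for 48 h at 37 °C; ATP-based luminescence after 10 min room-temperature reagent incubation reported viability.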
HT1080NT lethal: kills 2HG-producing HT-1080-NT fibrosarcoma cells; HT-1080-NT fibrosarcoma viability, CellTiter-Glo ATP luminescence, 48 h; Potency, µM (series often up to 46.1 µM), actives largely listed as cytotoxic; 1.6% of 360,000 active; AID 686970;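 note: NT is the 2HG producing partner of a matched IDH1 knockdown line; nearly all actives have a fitted effect of over 55% in size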
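Toxicity toward the 2HG-producing NT line was scored as %Activity, normalised to DMSO and no-cell wells, from CellTiter-Glo luminescence after 48 hours' treatment.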
TDP1 cell CPT: growth inhibition of DT40 Tdp1-/-;hTDP1 cells with camptothecin (screen for TDP1 inhibitors). chicken DT40 Tdp1-/-;hTDP1 cells + 20 nM CPT, ATP luminescence, 48 h. Potency, µM (series often up to 46.2 µM), hits mostly inhibitors. 12% of 420,000 active. AID 686979; note: nearly all actives have a fitted effect of over 55% in size
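Chicken DT40 Tdp1-/- cells complemented with human TDP1, 400 cells/well, exposed to compounds plus 20 nM camptothecin for at least 48 h at 37 C; viability read as ATP content by CellTiter-Glo luminescence.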
TDP1 cell noCPT: qHTS for Inhibitors of human tyrosyl-DNA phosphodiesterase 1 (TDP1): qHTS in cells in absence of CPT. DT40 Tdp1-/- hTDP1 cells, no CPT, ATP luminescence, 48 h. Potency, µM (highest dose often 46.2 µM), hits mostly inhibitors. 15% of 420,000 active; note: nearly all actives have a fitted effect of over 55% in size
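A cellular qHTS used chicken DT40 cells lacking endogenous Tdp1 but carrying stably transfected human TDP1. Compounds were applied without camptothecin, and cell growth kinetics were judged by ATP-dependent luminescence after ≥48 hr.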
Hits are given with their value; – = inactive; ? = inconclusive; · = not tested or not shown; [ ] = another dose, or the depositor's remark. Unless noted, calls come from the whole dose curve; as a rule, active = well fitted curve in the direction sought with a large enough effect; inconclusive = small, poorly fitted or top-dose-only effect, or another doubt; inactive = no such curve, though single readings can be large; an effect the other way counts as inactive or inconclusive.

SMILES	12-LOX inh	IL-1B inflam inh	HT1080 IDH1KD tx	HT1080NT lethal	TDP1 cell CPT	TDP1 cell noCPT
COc1ccc(C(=O)NCc2csc(-c3cccs3)n2)cc1	?	–	–	–	–	–
Cc1[nH]n2c(=O)c3c(nc2c1-c1ccc(Cl)cc1)CCC3	·	–	–	–	12µM	21µM
Cc1cnc(NC(=O)CCc2ccccc2)s1	–	–	?	?	16µM	8.2µM
COc1ccccc1-c1cnc(Nc2ccc(Cl)cn2)c2c1CCO2	–	·	·	·	·	·
CCC(=O)N1CCc2cc(S(=O)(=O)CCC(=O)N3CCN(c4ccc(F)cc4)CC3)ccc21	–	–	–	–	21µM	23µM
COc1cc([C@H]2c3[nH]c4ccccc4c3C[C@H]3C(=O)N4[C@@H](c5cc(OC)c(OC)c(OC)c5)c5[nH]c6ccccc6c5C[C@H]4C(=O)N23)cc(OC)c1OC	·	–	15µM	12µM	4.6µM	2.9µM
COc1ccc(CNC(=O)CC(c2ccc(OC)cc2)N2Cc3ccccc3C2=O)cc1 (configuration not stated)	–	·	·	·	?	16µM
COc1ccc(NC(=O)c2ccc(Cc3ccc(C)cc3)o2)cc1	–	–	–	–	?	?
COc1cc(C)c(C)cc1S(=O)(=O)n1ccnc1C	–	·	·	·	·	·
Cn1cnnc1Sc1cc(N2CCN(S(=O)(=O)c3ccc(Cl)c(Cl)c3)CC2)ccc1[N+](=O)[O-]	–	–	–	–	?	15µM
CCS(=O)(=O)c1nc(S(=O)(=O)c2ccc(C)cc2)c(NC(C)C)s1	–	·	·	·	·	·
O=C(Nc1cccc(F)c1)C1CCN(c2nc3ccccc3nc2C(F)(F)F)CC1	?	·	·	·	18µM	16µM
N#Cc1ccc(S(=O)(=O)N2CCN(c3nc(-c4cccs4)nc4ccccc34)CC2)cc1	–	·	·	·	?	?
COc1ccccc1-c1nnc(NC(=O)c2ccc(S(=O)(=O)N(C)CC3CCCO3)cc2)o1 (configuration not stated)	–	–	?	–	?	?
CCc1ccc(C(O)(CNCc2ccccc2)c2ccccc2)cc1 (configuration not stated)	–	–	–	–	23µM	21µM
COc1cc(CNCCc2ccc(S(N)(=O)=O)cc2)ccc1OCC(=O)NC1CCCCC1	?	–	–	–	?	–
COc1ccc(-c2csc(NC(=O)CN3C(=O)CCC3=O)n2)c(OC)c1	–	–	–	?	–	–
CCC(C(=O)N1CCC(C(=O)N2CCCC2)CC1)n1cccn1 (configuration not stated)	–	·	·	·	·	·
O=C(COC(=O)CCC(=O)c1ccc(F)cc1)Nc1ccccc1-c1ccccc1	–	·	·	·	·	·
CCOC(=O)c1sc2nc(N3CCOCC3)c3c(c2c1N)CCC3	–	?	–	–	–	?
Cc1cc(NC(=O)CSCC(=O)N(c2ccc(F)cc2)C(C(=O)NC2CCCCC2)c2ccc(O)c(O)c2)no1 (configuration not stated)	?	-50	–	–	?	16µM
Cc1cccc(NC(=S)N/N=C2\CC(C)(C)Oc3ccc(O)cc32)c1	?	?	–	–	3.7µM	2.6µM
O=C(c1ccco1)N1CCN(Cc2c(Cl)cccc2Cl)CC1	–	–	–	–	?	9.2µM
CCc1nc(SCc2cc(=O)c3cc(C)ccc3[nH]2)n[nH]1	–	·	·	·	–	–
CCCn1nc(C(=O)Nc2ccccc2Br)c2ccccc2c1=O	–	·	·	·	·	·
SMILES	12-LOX inh	IL-1B inflam inh	HT1080 IDH1KD tx	HT1080NT lethal	TDP1 cell CPT	TDP1 cell noCPT
CC(=O)N(Cc1ccccc1)c1nc(-c2ccccc2)cs1	–	–	–	–	–	?
CCN(CCC#N)c1ccc(/C=C/c2ccnc3ccccc23)cc1	·	·	·	·	?	20µM
COC(=O)C1=C(C)N(Cc2ccccc2)C(=NCCc2cccnc2)N[C@H]1c1ccccc1	·	-58	–	?	12µM	21µM
Cc1nn(C)c(C)c1CCC(=O)NC1CCc2n[nH]c(=O)n2CC1 (configuration not stated)	–	·	·	·	·	·
CCOc1ccc(C(=O)COC(=O)Cn2cnc3c2c(=O)n(C)c(=O)n3C)cc1	–	–	–	–	–	–
Cc1ccc(Cl)cc1N1CCN(C(=O)c2cc(S(=O)(=O)N3CCC(C)CC3)cn2C)CC1	–	·	·	·	23.1µM	14.6µM
CCc1ccc(NC(=O)c2ccc(-c3ccccc3)s2)cc1	–	·	·	·	–	?
COc1ccc(Cn2c(=O)n(Cc3ccco3)c(=O)c3oc4ccccc4c32)cc1	–	·	·	·	?	23µM
CCN1C(=O)CSC1=NC12CC3CC(CC(C3)C1)C2	–	-65.8	–	–	?	?
CCc1ccc(NC(=O)Cn2cnc3sc(C)c(S(=O)(=O)N4CCN(c5ccccc5OC)CC4)c3c2=O)cc1	–	·	·	·	?	16µM
CCn1cnc2c1c(=O)n(CC(=O)OCCOc1ccc(C)cc1)c(=O)n2Cc1ccccc1	–	·	·	·	·	·
Cc1ccc(C(=O)N2CCCCCCNC(=O)CC2)s1	–	·	·	·	·	·
CN(C(=O)CSc1ncnc2c(-c3cccs3)nsc12)C1CCCCC1	–	·	·	·	·	·
COc1ccc(OCC(=O)Oc2ccc3c(C)cc(=O)oc3c2)cc1	–	·	·	·	·	·
O=C(COc1ccccc1)Nc1nnc(-c2ccc3c(c2)CCCC3)o1	–	–	–	–	–	–
Cc1nc(-c2ccc(Cl)cc2)sc1CCNC(=O)Cc1ccc(F)cc1	–	·	·	·	16µM	15µM
CC(C)(C)C(=O)N(CCN(C(=O)C(C)(C)C)c1ccccc1)c1ccccc1	–	–	–	–	?	?
COCCN(C)C[C@@H]1CN(C(=O)CC(F)(F)F)C[C@@H]1CO	–	·	·	·	·	·
FC(F)(F)c1ccccc1-c1cncnc1-n1ccnc1	–	·	·	·	–	–
O=C(Nc1nc(-c2cc3ccccc3oc2=O)cs1)c1ccco1	–	–	–	–	?	?
Cc1c(Br)c(=O)oc2c(Br)c(O)c(O)cc12	22µM	–	–	–	–	–
CC1=C(C(=O)N2CCOCC2)CC(CC(=O)NC(c2ccccc2)c2ccccc2)C(=O)N1Cc1ccc(C(C)(C)C)cc1 (configuration not stated)	?	–	–	–	?	16.4µM
O=C1c2cc(S(=O)(=O)NCCO)ccc2-c2ccc(S(=O)(=O)NCCO)cc21	?	–	–	–	–	–
O=C1/C(=C/c2ccc(Cl)c(Cl)c2)CCc2ccccc21	–	·	·	·	·	·
CSc1ncc(CN2CCOC(Cc3cccc(C(F)(F)F)c3)C2)cn1 (configuration not stated)	–	·	·	·	·	·

Compound activity as filed in PubChem BioAssay.
